Experimental data as given in ChEMBL document CHEMBL1961873, “Compounds: GSK PKIS; Assays: Nanosyn kinase panel” (2012).

Experiments:
[1] = target: Tyrosine-protein kinase SYK (Homo sapiens) (UniProt P43405); details: at 1 µM
[2] = target: T1, Tyrosine-protein kinase Tec (Homo sapiens) (UniProt P42680); details: at 0.1 µM
T1 sequence (whole entry): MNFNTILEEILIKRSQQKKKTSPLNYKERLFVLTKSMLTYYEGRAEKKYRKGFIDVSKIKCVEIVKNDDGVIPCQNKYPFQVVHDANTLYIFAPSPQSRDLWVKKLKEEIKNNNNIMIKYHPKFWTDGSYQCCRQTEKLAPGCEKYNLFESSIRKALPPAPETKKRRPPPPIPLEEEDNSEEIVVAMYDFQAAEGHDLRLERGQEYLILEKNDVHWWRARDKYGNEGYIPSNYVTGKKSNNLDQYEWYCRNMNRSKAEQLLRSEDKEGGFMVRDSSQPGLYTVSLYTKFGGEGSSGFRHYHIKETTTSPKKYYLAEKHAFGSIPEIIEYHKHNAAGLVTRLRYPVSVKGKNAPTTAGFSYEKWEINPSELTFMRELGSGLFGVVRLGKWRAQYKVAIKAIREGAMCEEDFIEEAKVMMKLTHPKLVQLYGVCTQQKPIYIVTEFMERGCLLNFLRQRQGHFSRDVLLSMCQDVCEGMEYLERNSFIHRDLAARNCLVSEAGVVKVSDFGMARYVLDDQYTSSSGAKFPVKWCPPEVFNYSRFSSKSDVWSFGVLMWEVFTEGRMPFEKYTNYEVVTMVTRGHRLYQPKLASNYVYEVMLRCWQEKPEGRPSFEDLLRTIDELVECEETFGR

[3] = target: T1, Tyrosine-protein kinase Tec (Homo sapiens); details: at 1 µM
[4] = target: Angiopoietin-1 receptor (Homo sapiens) (UniProt Q02763); details: at 0.1 µM
[5] = target: Angiopoietin-1 receptor (Homo sapiens) (UniProt Q02763); details: at 1 µM
[6] = target: T2, Non-receptor tyrosine-protein kinase TNK1 (Homo sapiens) (UniProt Q13470); details: at 0.1 µM
T2 sequence (whole entry): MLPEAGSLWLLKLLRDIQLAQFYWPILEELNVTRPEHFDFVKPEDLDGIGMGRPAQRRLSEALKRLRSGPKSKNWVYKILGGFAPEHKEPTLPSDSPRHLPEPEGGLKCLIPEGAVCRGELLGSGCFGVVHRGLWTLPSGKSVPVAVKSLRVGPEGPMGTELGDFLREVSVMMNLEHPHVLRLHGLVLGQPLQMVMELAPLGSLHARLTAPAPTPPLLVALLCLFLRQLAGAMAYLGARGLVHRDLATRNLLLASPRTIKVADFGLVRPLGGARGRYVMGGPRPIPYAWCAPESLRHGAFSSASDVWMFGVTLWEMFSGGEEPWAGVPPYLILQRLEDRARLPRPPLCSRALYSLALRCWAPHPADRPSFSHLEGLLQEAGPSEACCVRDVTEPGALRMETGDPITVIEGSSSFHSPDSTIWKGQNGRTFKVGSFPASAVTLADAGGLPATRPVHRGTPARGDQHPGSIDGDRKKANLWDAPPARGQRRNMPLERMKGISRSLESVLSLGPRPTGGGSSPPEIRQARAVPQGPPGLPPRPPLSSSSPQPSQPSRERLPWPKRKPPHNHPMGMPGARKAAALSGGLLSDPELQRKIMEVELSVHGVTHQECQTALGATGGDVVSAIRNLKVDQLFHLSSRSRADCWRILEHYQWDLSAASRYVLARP

[7] = target: T2, Non-receptor tyrosine-protein kinase TNK1 (Homo sapiens); details: at 1 µM
[8] = target: Activated CDC42 kinase 1 (Homo sapiens) (UniProt Q07912); details: at 0.1 µM
[9] = target: Activated CDC42 kinase 1 (Homo sapiens) (UniProt Q07912); details: at 1 µM
[10] = target: High affinity nerve growth factor receptor (Homo sapiens) (UniProt P04629); details: at 0.1 µM;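 further: each value is a mean of replicate percent inhibition readings against TRKA kinase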
Chain of High affinity nerve growth factor receptor (Homo sapiens) (P04629 33-796 limits assumed): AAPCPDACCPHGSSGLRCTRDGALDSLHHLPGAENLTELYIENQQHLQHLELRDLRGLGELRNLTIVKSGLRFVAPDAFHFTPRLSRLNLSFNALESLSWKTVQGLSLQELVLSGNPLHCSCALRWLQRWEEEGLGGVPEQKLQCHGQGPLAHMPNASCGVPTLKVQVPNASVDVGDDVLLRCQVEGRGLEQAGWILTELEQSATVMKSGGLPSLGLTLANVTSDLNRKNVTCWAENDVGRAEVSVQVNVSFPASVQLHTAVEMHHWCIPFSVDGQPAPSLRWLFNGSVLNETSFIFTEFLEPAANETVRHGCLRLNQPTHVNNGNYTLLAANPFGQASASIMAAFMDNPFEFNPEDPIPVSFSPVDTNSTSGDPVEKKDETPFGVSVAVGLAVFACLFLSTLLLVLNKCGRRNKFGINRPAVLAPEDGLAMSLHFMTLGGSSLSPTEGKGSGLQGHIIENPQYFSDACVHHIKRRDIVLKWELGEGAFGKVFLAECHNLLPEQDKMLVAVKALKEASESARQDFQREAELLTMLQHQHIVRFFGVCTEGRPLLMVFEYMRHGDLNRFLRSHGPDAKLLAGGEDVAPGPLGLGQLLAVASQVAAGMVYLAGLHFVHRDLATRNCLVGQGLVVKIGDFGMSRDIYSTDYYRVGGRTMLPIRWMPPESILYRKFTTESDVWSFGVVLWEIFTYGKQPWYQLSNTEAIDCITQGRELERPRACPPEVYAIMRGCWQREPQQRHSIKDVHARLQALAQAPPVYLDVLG

Chain of Activated CDC42 kinase 1 (Homo sapiens) (Q07912 whole entry, looked up): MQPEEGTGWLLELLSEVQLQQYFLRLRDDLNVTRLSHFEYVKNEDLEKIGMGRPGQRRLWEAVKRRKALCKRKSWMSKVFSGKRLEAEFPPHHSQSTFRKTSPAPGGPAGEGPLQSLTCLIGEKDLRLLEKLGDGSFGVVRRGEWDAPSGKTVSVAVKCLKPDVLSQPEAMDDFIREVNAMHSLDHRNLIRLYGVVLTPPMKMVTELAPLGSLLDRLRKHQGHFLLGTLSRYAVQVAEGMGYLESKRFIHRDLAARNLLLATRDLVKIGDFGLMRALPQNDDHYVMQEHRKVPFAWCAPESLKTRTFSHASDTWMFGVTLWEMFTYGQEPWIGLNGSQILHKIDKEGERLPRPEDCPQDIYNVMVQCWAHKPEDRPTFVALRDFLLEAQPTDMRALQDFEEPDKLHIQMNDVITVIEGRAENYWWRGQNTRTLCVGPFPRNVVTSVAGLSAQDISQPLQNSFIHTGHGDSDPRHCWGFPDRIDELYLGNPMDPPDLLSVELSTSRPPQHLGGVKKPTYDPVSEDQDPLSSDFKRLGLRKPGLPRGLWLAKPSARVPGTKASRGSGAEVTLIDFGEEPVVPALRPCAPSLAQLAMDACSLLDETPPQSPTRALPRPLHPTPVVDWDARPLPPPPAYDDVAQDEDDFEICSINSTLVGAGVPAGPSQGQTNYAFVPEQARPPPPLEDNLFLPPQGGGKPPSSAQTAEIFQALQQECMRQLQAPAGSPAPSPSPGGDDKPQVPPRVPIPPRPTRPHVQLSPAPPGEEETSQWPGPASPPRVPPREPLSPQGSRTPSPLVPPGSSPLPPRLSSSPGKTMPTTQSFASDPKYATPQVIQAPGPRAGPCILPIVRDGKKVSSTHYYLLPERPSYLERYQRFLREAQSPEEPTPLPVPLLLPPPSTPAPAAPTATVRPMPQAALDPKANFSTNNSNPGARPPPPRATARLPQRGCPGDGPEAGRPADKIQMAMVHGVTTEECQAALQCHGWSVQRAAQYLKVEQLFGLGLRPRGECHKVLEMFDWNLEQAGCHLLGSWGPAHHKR
Chain of Angiopoietin-1 receptor (Homo sapiens) (Q02763 whole entry): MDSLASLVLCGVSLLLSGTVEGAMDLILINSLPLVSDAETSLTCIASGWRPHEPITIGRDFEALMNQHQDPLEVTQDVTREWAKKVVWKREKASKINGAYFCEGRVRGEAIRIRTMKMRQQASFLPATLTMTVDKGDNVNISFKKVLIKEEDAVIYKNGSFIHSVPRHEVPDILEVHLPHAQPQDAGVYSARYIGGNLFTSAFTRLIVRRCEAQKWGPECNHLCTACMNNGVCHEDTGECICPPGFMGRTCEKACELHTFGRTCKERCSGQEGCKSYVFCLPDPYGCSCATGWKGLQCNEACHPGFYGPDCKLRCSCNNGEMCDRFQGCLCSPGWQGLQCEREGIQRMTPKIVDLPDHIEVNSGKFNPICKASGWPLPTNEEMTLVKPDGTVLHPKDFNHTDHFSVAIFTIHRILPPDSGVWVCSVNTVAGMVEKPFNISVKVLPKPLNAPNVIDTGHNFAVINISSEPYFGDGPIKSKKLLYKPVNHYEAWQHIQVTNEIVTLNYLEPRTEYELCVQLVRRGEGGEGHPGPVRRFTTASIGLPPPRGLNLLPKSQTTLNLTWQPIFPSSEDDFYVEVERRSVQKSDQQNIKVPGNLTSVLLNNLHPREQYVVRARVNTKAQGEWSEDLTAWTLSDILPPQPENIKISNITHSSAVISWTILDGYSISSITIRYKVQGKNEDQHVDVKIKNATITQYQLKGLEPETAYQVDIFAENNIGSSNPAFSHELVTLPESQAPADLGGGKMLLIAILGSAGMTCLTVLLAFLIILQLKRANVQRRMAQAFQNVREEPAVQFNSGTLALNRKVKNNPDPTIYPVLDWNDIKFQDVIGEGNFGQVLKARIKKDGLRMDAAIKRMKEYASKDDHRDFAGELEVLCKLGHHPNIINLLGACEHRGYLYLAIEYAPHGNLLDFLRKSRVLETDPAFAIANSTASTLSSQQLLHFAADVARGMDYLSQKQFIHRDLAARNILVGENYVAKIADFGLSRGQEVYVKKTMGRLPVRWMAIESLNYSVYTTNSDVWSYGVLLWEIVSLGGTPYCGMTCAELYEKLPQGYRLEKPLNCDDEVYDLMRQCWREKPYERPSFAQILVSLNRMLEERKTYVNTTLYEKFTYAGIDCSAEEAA

SMILES | inhibition [1] | inhibition [2] | inhibition [3] | inhibition [4] | inhibition [5] | inhibition [6] | inhibition [7] | inhibition [8] | inhibition [9] | inhibition [10]
Fc1cccc(COc2ccc(Nc3ncnc4sc(-c5ccco5)cc34)cc2Cl)c1 | -6.92% | 0.94% | 5.13% | 4.1% | 6.76% | 1.8% | 17% | 1.13% | 1.93% | 1.02%
CCCN(CCS(C)(=O)=O)Cc1ccc(-c2ccc3ncnc(Nc4ccc(OCc5cccc(F)c5)c(Cl)c4)c3c2)o1 | 1.17% | 2.93% | 4.68% | 1.56% | 6.25% | 1.24% | 12% | 0.32% | 1.4% | 2.55%
CN1CCC(n2cnc(-c3ccc(F)cc3)c2-c2ccnc(Nc3ccccc3)n2)CC1 | 0.18% | 3.59% | 3.4% | 2.95% | 4.52% | -0.22% | 7.4% | 0.74% | 2.45% | -0.03%
Cc1cccc2c1NC(=O)/C2=N\Nc1ccc(S(N)(=O)=O)cc1 | -1.74% | 5.22% | 7.22% | 1.65% | 1.24% | 2.15% | 5.82% | 1.06% | 1.59% | 4.96%
O=S(=O)(CCNCc1ccc(-c2ccc3ncnc(Nc4ccc(OCc5cccc(F)c5)c(Cl)c4)c3c2)o1)c1ccccc1 | -4.14% | 1.85% | 5.02% | 5.73% | 8.7% | 4.16% | 22.3% | 2.38% | 1.4% | 2.46%
c1cc(-c2cnn3nc(N4CCOCC4)ccc23)nc(NC2CC2)n1 | -2.21% | 5.06% | 8.36% | 0.4% | 5.76% | 4.07% | 17.8% | 1.19% | 0.94% | 4.16%
COc1cc(N2CCN(C(C)C)CC2)ccc1Nc1nc(Nc2ccc(F)cc2C(N)=O)c2cc[nH]c2n1 | 35.9% | 6.32% | 3.59% | 4.35% | 3.7% | 34.7% | 74.1% | 10.8% | 61.7% | -1.19%
[O-][S+]1CCN(Cc2ccc(-c3ccc4ncnc(Nc5ccc(OCc6cccc(F)c6)c(Cl)c5)c4c3)o2)CC1 | 0.31% | 2.12% | 4.55% | 3.66% | 5.42% | 2.94% | 11.7% | 1.61% | 1.32% | 3.52%
COc1cc2c(cc1Nc1nc(Nc3ccsc3C(N)=O)c3cc[nH]c3n1)N(C(=O)CN(C)C)CCC2(C)C | 4.93% | 5.38% | 8.93% | 1.06% | 3.63% | 60.5% | 89.3% | 6.79% | 43.5% | 2.83%
